Cy5 interf NS3h: enhances or quenches Cy5 fluorescence in NS3h assay; Cy5-dT15 DNA with NS3h, fluorescence interference; actives lie on both sides; signal over control mean, under 1 quenches; fluorescence interference ratio at 100 µM; 6% of 16,000 active;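 active means compound fluorescence over control fluorescence at most 0.8, a quencher, or at least a set upper limit, an enhancer; inactive means ratio between 0.8 and the set upper limit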
HCV NS3h FP: hepatitis C NS3 helicase inhibition, primary screen; NS3h Cy5-dT15 DNA binding, fluorescence polarization; inhibition, % at 100 µM; 1.6% of 16,000 active; AID 687043;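 active means inhibition above the average over every tested compound plus 3 SD, cut at about 40% in these data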
* marks the source's active call; other numbers are inactive results. This is a sample that favours compounds with a hit; in the whole collection about 6.9% have one here.

Screening CCOC(=O)C1=C(C)N=c2s/c(=C\c3ccc(N(CC)CC)o3)c(=O)n2C1c1ccc(OC)c(OC)c1 (stereo not drawn) returned Cy5 interf NS3h 0.99 and HCV NS3h FP 12.5.
For COC(=O)CC(C(=O)OC)C(CC(=O)OC)C(=O)OC (stereo not drawn) the results were Cy5 interf NS3h 0.999 and HCV NS3h FP -12.6.
Screening COc1cc2ccccc2cc1C(=O)Nc1ccc(F)c([N+](=O)[O-])c1 returned Cy5 interf NS3h 1.13 and HCV NS3h FP 8.2.
Screening O=[N+]([O-])c1ccc(N2CCOCC2)cc1[N+](=O)[O-] returned Cy5 interf NS3h 1.07 and HCV NS3h FP -13.6.
Screening CC(=O)Oc1ccc(C(=O)Nc2cccc(C(=O)NCC(C)C)c2)cc1 returned Cy5 interf NS3h 0.969 and HCV NS3h FP 6.9.
`O=c1c([N+](=O)[O-])c(Nc2ccc(Br)cc2)c2ccccc2n1-c1ccccc1` gave Cy5 interf NS3h 1.06 and HCV NS3h FP 14.5.
CC(=O)Oc1ccc(-c2cccc(C(=O)NC(CO)C(O)c3ccc([N+](=O)[O-])cc3)c2)cc1 (stereo not drawn) was read as Cy5 interf NS3h 0.986 and HCV NS3h FP 1.3.
`O=C(c1cc(Cl)ccc1Cl)N1CCN(c2ccccc2)CC1` gave Cy5 interf NS3h 0.611* and HCV NS3h FP 5.0.
For O=C(Nc1cccc(Cl)c1Cl)c1cc2nc(-c3ccc([N+](=O)[O-])cc3)cc(C(F)(F)F)n2n1 the results were Cy5 interf NS3h 0.785* and HCV NS3h FP 9.6.
Screening COc1cc(NC(=O)COc2cccc3ccccc23)cc(OC)c1 returned Cy5 interf NS3h 0.991 and HCV NS3h FP 7.0.
`Cc1c(C(=O)Nc2ccc([N+](=O)[O-])cc2)cnn1-c1ccccc1` gave Cy5 interf NS3h 0.578* and HCV NS3h FP 5.0.
`CCOC(=O)c1c(C)oc2ccc(OC(=O)c3ccccc3OC)cc12` gave Cy5 interf NS3h 0.898 and HCV NS3h FP 12.9.
For Cc1cc(C=C2C(=O)NC(=S)NC2=O)c(-c2ccccc2)n1-c1ccccc1 the results were Cy5 interf NS3h 1.09 and HCV NS3h FP 6.0.
O=[N+]([O-])c1cccc2c1NC(c1ccccc1F)C1CC=CC21 (stereo not drawn) was read as Cy5 interf NS3h 0.956 and HCV NS3h FP 6.9.
Screening COc1cccc(C(=O)N2CCN(C3CC4CCC3C4)CC2)c1 (stereo not drawn) returned Cy5 interf NS3h 0.683* and HCV NS3h FP -9.9.
Screening CCOC(=O)C1=C(N)Oc2ccc3ccccc3c2C1c1ccccc1OC (stereo not drawn) returned Cy5 interf NS3h 1.04 and HCV NS3h FP -4.9.
CC(=C(C#N)C#N)c1ccc2c(c1)OCO2 was read as Cy5 interf NS3h 0.743* and HCV NS3h FP 8.7.
For O=C(c1cc(Cl)ccc1Cl)N1CCOCC1 the results were Cy5 interf NS3h 1.11 and HCV NS3h FP 6.3.
`CCOC(=O)c1c(C)oc2cc(Br)c(O)c(C=O)c12` gave Cy5 interf NS3h 1.01 and HCV NS3h FP -1.6.
`Cc1ccc(C2CC(C(F)(F)F)n3nc(C(=O)Nc4ccc(C(C)O)cc4)cc3N2)cc1` (stereo not drawn) gave Cy5 interf NS3h 0.643* and HCV NS3h FP 7.7.
O=C(Nc1ccccc1)Nc1nnc(CSCc2ccccc2F)s1 was read as Cy5 interf NS3h 1.05 and HCV NS3h FP 2.2.
Screening Cc1ccc(NC(=O)CSc2nc3c(c(=O)n(C)c(=O)n3C)n2C)cc1C returned Cy5 interf NS3h 1.16 and HCV NS3h FP 4.7.
COc1cc(C(=O)N2CCN(c3cccc(Cl)c3)CC2)c([N+](=O)[O-])cc1OC was read as Cy5 interf NS3h 0.673* and HCV NS3h FP 18.6.
`COc1ccc(C)cc1NC(=O)Cc1ccccc1[N+](=O)[O-]` gave Cy5 interf NS3h 1.08 and HCV NS3h FP 11.9.
For C/C(=N/N=C1\NC(=O)C(CC(=O)Nc2ccccc2C)S1)c1ccc(F)cc1 (stereo not drawn) the results were Cy5 interf NS3h 1.05 and HCV NS3h FP 2.1.
For O=C(O)CCCc1nc2ccccc2[nH]1 the results were Cy5 interf NS3h 0.729* and HCV NS3h FP 1.2.
Nc1cccc(NC(=O)c2ccco2)c1 was read as Cy5 interf NS3h 0.958 and HCV NS3h FP -2.6.
`O=C1NC(=O)N(c2ccc(Cl)cc2)C(=O)/C1=C/c1cccs1` gave Cy5 interf NS3h 1.01 and HCV NS3h FP 8.2.
Screening COc1ccc(CC(=O)Nc2ccc(C)c(NC(=O)c3ccccc3)c2)cc1OC returned Cy5 interf NS3h 0.972 and HCV NS3h FP -25.6.
For O=C(CN(c1cccc([N+](=O)[O-])c1)S(=O)(=O)c1ccccc1)NCCSc1ccc(Cl)cc1 the results were Cy5 interf NS3h 0.724* and HCV NS3h FP 24.0.
Screening O=C(CN1C(=O)/C(=C/c2cccc(Br)c2)SC1=S)Nc1ccc2c(c1)OCO2 returned Cy5 interf NS3h 1.04 and HCV NS3h FP 7.4.
`O=C(/C=C/c1ccccc1Cl)n1cnc2ccccc21` gave Cy5 interf NS3h 1.11 and HCV NS3h FP 1.6.
For O=C(CN(c1ccccc1)S(=O)(=O)c1ccccc1[N+](=O)[O-])Nc1cccc(Cl)c1 the results were Cy5 interf NS3h 1.03 and HCV NS3h FP -6.1.
O=C1NC(=S)N/C1=C/c1ccc(OCc2ccccc2)c(Br)c1 was read as Cy5 interf NS3h 0.985 and HCV NS3h FP -3.9.
O=c1/c(=C/c2ccc(-c3ccccc3)o2)sc2nc3ccccc3n12 was read as Cy5 interf NS3h 0.952 and HCV NS3h FP 4.4.
Cc1ccc2cccc(OC(=O)c3ccc(Br)o3)c2n1 was read as Cy5 interf NS3h 1.01 and HCV NS3h FP 0.9.
`N/C(=N/OC(=O)c1ccccc1F)c1ccc([N+](=O)[O-])cc1` gave Cy5 interf NS3h 0.779* and HCV NS3h FP -6.5.
For CC(C)CC(NC(c1ccccc1)(c1ccccc1)c1ccccc1)C(=O)O (stereo not drawn) the results were Cy5 interf NS3h 0.578* and HCV NS3h FP 8.7.
`Cc1nn(-c2ccccc2)c2c1C(c1ccc(O)cc1)C(C#N)=C(N)O2` (stereo not drawn) gave Cy5 interf NS3h 1.05 and HCV NS3h FP 1.0.
For CCOc1ccccc1NC(=O)CN(c1cccc([N+](=O)[O-])c1)S(=O)(=O)c1ccccc1 the results were Cy5 interf NS3h 0.835 and HCV NS3h FP 15.9.
COc1ccc(N(CC(=O)NC(C)c2ccccc2)S(=O)(=O)c2ccc(C)cc2)c(OC)c1 (stereo not drawn) was read as Cy5 interf NS3h 0.984 and HCV NS3h FP 18.9.
For COc1cc(NC(=O)CC(c2ccccc2)c2ccccc2)c(OC)cc1Cl the results were Cy5 interf NS3h 1 and HCV NS3h FP 5.4.
COc1cc(C(=O)Nc2ccc(NC(C)=O)cc2)c([N+](=O)[O-])cc1OC was read as Cy5 interf NS3h 1.01 and HCV NS3h FP 9.9.
Cc1ccc(NC(=O)/C=C\C(=O)O)c(C)c1 was read as Cy5 interf NS3h 0.865 and HCV NS3h FP -6.5.
Screening O=C(NC[n+]1ccccc1)c1ccc(Cl)cc1 returned Cy5 interf NS3h 1.2* and HCV NS3h FP 3.4.
CC(NC(=O)CN(c1ccccc1)S(=O)(=O)c1ccccc1[N+](=O)[O-])c1ccccc1 (stereo not drawn) was read as Cy5 interf NS3h 0.676* and HCV NS3h FP 20.4.
`CC(C)(C)NC(=O)c1cccc(Oc2ccc([N+](=O)[O-])cc2)c1` gave Cy5 interf NS3h 1 and HCV NS3h FP 5.1.
Screening Cc1nc(-c2ccccc2)nc2[nH]ccc(=O)c12 returned Cy5 interf NS3h 0.796* and HCV NS3h FP 4.0.

High-throughput results deposited in PubChem by Milwaukee Institute for Drug Discovery.
